Assay outcomes: PubChem, several laboratories
Rows were chosen to be rich in hits. Some 2.4% of all compounds tested hit in one or more screens of this group.
HTR2A ag = mouse HTR2A agonism via beta-arrestin recruitment | CHO-K1 mHTR2A beta-arrestin complementation, luminescence; percent of 30 µM serotonin response | activation, % at 7.6 µM | 0.66% of 360,000 active;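 active = activation above a run cutoff, the mean activation of all tested compounds plus 3 SD, cut at about 14% in these data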;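 also: 0% = plate median of compound wells and 100% = 30 µM serotonin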
ANO1 block = mouse TMEM16A channel inhibition, primary screen. HEK293 TMEM16A/YFP iodide influx fluorescence, ionomycin. normalized B-score (activity score, 25-100; higher = stronger inhibition) at 10 µM. 1.2% of 310,000 active. AID 588511;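 active = ratio plate-corrected score three or more library SD toward inhibition, starting fluorescence score within five deviations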;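 also: score derived from kinetic fluorescence span divided by baseline fluorescence per well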
Target sequence (Q8BHY3 whole entry, looked up): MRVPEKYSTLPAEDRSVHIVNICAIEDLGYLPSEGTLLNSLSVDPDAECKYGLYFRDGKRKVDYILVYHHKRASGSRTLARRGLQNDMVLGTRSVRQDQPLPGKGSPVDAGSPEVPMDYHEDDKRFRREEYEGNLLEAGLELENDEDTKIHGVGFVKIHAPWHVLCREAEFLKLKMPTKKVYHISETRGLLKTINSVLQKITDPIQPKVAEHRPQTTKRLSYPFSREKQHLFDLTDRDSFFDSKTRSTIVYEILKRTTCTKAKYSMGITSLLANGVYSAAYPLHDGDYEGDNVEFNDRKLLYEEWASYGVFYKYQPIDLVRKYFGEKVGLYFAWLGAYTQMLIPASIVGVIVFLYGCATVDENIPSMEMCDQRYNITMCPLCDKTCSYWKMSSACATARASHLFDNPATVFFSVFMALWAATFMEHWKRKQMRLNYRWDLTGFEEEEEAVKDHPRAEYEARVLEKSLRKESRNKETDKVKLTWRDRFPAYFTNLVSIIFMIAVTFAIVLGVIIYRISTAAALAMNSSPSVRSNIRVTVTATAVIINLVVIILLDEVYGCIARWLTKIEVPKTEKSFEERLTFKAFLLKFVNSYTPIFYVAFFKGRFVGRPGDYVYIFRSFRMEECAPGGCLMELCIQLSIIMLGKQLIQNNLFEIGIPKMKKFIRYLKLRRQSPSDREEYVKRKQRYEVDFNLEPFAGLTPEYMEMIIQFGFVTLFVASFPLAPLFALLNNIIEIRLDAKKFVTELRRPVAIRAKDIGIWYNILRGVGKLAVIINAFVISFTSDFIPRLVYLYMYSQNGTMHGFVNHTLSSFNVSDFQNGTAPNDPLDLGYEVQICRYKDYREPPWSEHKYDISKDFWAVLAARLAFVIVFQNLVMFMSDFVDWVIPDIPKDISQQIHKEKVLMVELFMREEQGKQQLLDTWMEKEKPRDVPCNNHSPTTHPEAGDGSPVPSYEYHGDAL
TLR4-MyD88 BLA = TLR4-MyD88 interaction inhibition in cells; HeLa CL3-4 TLR4/MyD88 BLA complementation, FRET ratio; inhibition, % at 8.4 µM; 0.18% of 200,000 active; in the data active = inhibition above about 25%;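 also: 0% = vehicle and 100% = reference inhibitor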
TMEM16A act = activators or potentiators of mouse TMEM16A chloride channel | Q8BHY3 | HEK293 TMEM16A/YFP-H148Q/I152L, iodide quench fluorescence; stronger effect = lower value | B-score at 10 µM | 0.3% of 340,000 active | AID 623877;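 active = fluorescence-ratio B-score plate-corrected deviation score at least 3 library SD below zero, with starting fluorescence score within 5 deviations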;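 also: channel opened by trigger with iodide after compound preincubation; score built on the fluorescence ratio of max minus min over baseline; more negative score means more quench and so TMEM16A activation or potentiation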
TLR9-MyD88 inh = blocks human TLR9 binding to MyD88; Q9NR96+Q99836; CHO BLA complementation TLR9-MyD88, CCF4 FRET ratio; inhibition, % at 4.98 µM; 0.21% of 340,000 active; AID 504734;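 active = inhibition above the mean over all tested compounds plus 3 SD, cut at about 21% in these data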;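 also: 0% = DMSO only wells and 100% = clavulanate BLA inhibitor control wells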
NOD2 RIPK2 PPI = inhibitors of human NOD2-RIPK2 interaction; O43353; CHO BLA complementation NOD2-RIPK2, CCF4 ratio; inhibition, % at 4.98 µM; 0.38% of 360,000 active; AID 624267; in the data active = inhibition above about 21%;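 also: 0% = vehicle only and 100% = reference blocker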
OPRM1 ag = counter-screen for mouse HTR2A agonists: human mu opioid receptor agonists | shares compounds with HTR2A ag | U2OS OPRM1 beta-arrestin PathHunter, luminescence; DMSO 0%, DAMGO 9.3 µM 100% | activation, % at 9.3 µM | 5.3% of 2,300 active | AID 624380;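 active = mean activation above the mean of DMSO-only wells plus 3 SD, cut at about 0.5% in these data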
m5-HT2A ag conf = mouse HTR2A agonism confirmed | shares compounds with HTR2A ag | CHO-K1 PathHunter beta-arrestin recruitment, luminescence; DMSO 0%, 30 µM serotonin 100% | activation, % at 7.6 µM | 19% of 2,300 active;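 active = mean activation across triplicates above the hit threshold derived in the original primary screen, cut at about 15% in these data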
The depositor's hits bear a star; i = inactive; · = not tested or not shown.

SMILES | HTR2A ag | ANO1 block | TLR4-MyD88 BLA | TMEM16A act | TLR9-MyD88 inh | NOD2 RIPK2 PPI | OPRM1 ag | m5-HT2A ag conf
C=CCn1c2ccccc2c2nnc(SCCCn3c(=O)[nH]c4ccccc43)nc21 | 17* | · | -13 | i | 2 | -1 | 0 | 3
Cc1cccc(NC(=S)NN(Cc2ccccc2)c2ccccc2)c1C | -7 | i | 0 | i | -7 | -2 | · | ·
CCc1ccc(NC(=O)Cn2nnc(C(=O)NCCc3ccc(OC)c(OC)c3)c2N)cc1 | 17* | i | · | i | 3 | 2 | 0 | 2
Cc1ccnc(NS(=O)(=O)c2ccc(NC(=O)c3snnc3C)cc2)n1 | 15* | i | · | i | -9 | -12 | -1 | 0
CN(C)c1nc(N(C)C)n(Cc2c(Cl)cccc2Cl)n1 | 25* | i | -2 | i | 8 | 7 | -1 | -3
C=CCOc1c(Cl)cc(Cl)cc1S(=O)(=O)NCCO | 8 | · | · | i | 5 | -10 | · | ·
Cc1cc(NC(=O)c2ccc3nc(C)sc3c2)no1 | 7 | i | -10 | i | 4 | -5 | · | ·
COC(=O)c1sc(S(=O)(=O)NCCC(=O)O)c(C(=O)OC)c1C | 3 | i | -18 | i | -6 | -5 | · | ·
COc1ccc(C(=O)NCC(=O)OCC(=O)c2cc(OC)c(OC)c(OC)c2)cc1OC | 15* | i | -2 | i | 4 | -10 | -1 | 0
O=C(Nc1ccc(C(=O)O)cc1)/C(=C/c1ccc2c(c1)OCO2)NC(=O)c1cccc(Br)c1 | 19* | i | -2 | i | 0 | 1 | 0 | -5
COC(C[C@H]1O[C@H]1[C@H](O)[C@H](C)OCc1ccccc1)OC | 2 | · | · | i | -17 | -10 | · | ·
S=c1[nH]nc2ccccn12 | 21* | · | · | · | -1 | 3 | -1 | -4
CCN(CC)S(=O)(=O)c1ccc(NC(=O)Cn2c(=O)oc3ccccc32)cc1 | -1 | i | -1 | i | -3 | -14 | · | ·
O=C(CN1C(=O)NC2(CCCC2)C1=O)NCc1ccc(Cl)cc1 | 19* | · | · | i | 1 | -15 | 0 | -2
CC(C(=O)O)c1ccc(C(=O)c2cccs2)cc1 (configuration not stated) | 18* | i | · | i | -4 | -7 | 0 | 49*
Cc1cccc(-n2ncc3c2CCCC3NC(=O)CCN2CCCCO2)c1C (configuration not stated) | 1 | i | · | i | -4 | -3 | · | ·
COC(=O)Nc1ccc(Cn2cc(C(F)(F)F)ccc2=O)cc1 | 5 | i | 7 | i | · | -7 | · | ·
COc1ccc(OC)c(S(=O)(=O)N/N=C\c2ccc3c(c2)OCO3)c1 | 17* | i | · | i | 6 | -9 | -1 | -1
CCc1cccc(C)c1NC(=O)COC(=O)c1c2c(nc3ccccc13)/C(=C\c1cccs1)CCC2 | -2 | i | -10 | i | -9 | 1 | · | ·
CN(CCC1CCCCO1)Cc1cn(C)nc1-c1ccc2c(c1)OCCO2 (configuration not stated) | -4 | i | 5 | i | -7 | -5 | · | ·
C#CCOCCOCCOCCNc1nc(N2CCN(C(=O)CCCCCCCCCCNC(=O)[C@H](CCCCN)n3cc(CCO)nn3)CC2)nc(N2CCN(C(=O)CCCCCCCCCCNC(=O)[C@@H]([C@H](C)O)n3cc(C)nn3)CC2)n1 | 5 | i | · | i | -13 | 11 | · | ·
O=C(CSc1n[nH]c(-c2ccccc2)n1)Nc1ccccc1O | 2 | i | · | i | 11 | -11 | · | ·
CC1(Cc2cc(Cl)ccc2C(F)(F)F)C(=O)Nc2cc(C(F)(F)F)ccc21 (configuration not stated) | 15* | · | · | · | · | -4 | 0 | 2
COc1ccc2c(CN3CCN(c4ccc(Cl)c(Cl)c4)CC3)cc(=O)oc2c1 | 12 | · | · | · | · | 5 | · | ·
C=CCNc1nc(-c2cccc(OC)c2O)nc2ccccc12 | 42* | i | 13 | i | -7 | 9 | 0 | 24*
SMILES | HTR2A ag | ANO1 block | TLR4-MyD88 BLA | TMEM16A act | TLR9-MyD88 inh | NOD2 RIPK2 PPI | OPRM1 ag | m5-HT2A ag conf
CCOc1ccc(C(=O)Nc2ccc(NC(=O)c3ccccc3)cc2)cc1Br | 25* | i | · | i | 9 | 3 | -1 | -1
Nc1nonc1-n1nnc(C(=O)N/N=C/C2CC=CCC2)c1CSc1ccccc1 (configuration not stated) | -3 | i | · | i | -1 | 4 | · | ·
COc1cc(C#Cc2ccc3cc(CCO)oc(=O)c3c2)cc(OC)c1 | 17* | · | · | i | -5 | 1 | 0 | -2
O=C(NCc1ccc(F)cc1)C1CCCN(S(=O)(=O)c2cccc3nonc23)C1 (configuration not stated) | 17* | i | · | i | -6 | -1 | -1 | -4
Cc1nc2ccccc2c(=O)n1/N=C/c1cccnc1 | 15* | i | -8 | i | 2 | 7 | -1 | -1
Cc1ccc(NNC(=S)Nc2ccc(C(C)C)cc2)c(C)c1 | -4 | i | 9 | i | 6 | -4 | · | ·
COc1ccc(Cl)cc1Cn1c(C)c(C(=O)N(C)Cc2ccc(F)cc2)sc1=O | 6 | · | · | · | · | 6 | · | ·
COc1ccc(OC)c(/C=C(\C)C(=O)c2c(C)cc(C)[nH]c2=O)c1 | 2 | i | · | i | -1 | 4 | · | ·
CCOC(=O)N1CCN(Cc2ccc(OCC(O)CN3CCCCC3)cc2)CC1 (configuration not stated) | 33* | i | · | i | -9 | -8 | 0 | 71*
Cn1c(N)c(C(=O)COC(=O)CCC2CCCCC2)c(=O)n(C)c1=O | 4 | i | 10 | i | -2 | -12 | · | ·
COC(C(=O)NNS(=O)(=O)c1ccc([N+](=O)[O-])cc1)c1ccccc1 (configuration not stated) | 7 | i | · | i | -8 | -7 | · | ·
CCCCN(C(=O)C1=COCCO1)c1c(N)n(Cc2ccccc2)c(=O)[nH]c1=O | 11 | i | · | i | -1 | -5 | · | ·
CC(Nc1nc(-c2ccc(F)cc2)cs1)c1nc2cc(C(F)(F)F)ccc2n1CCOCCO (configuration not stated) | -4 | i | · | i | 6 | 3 | · | ·
O=c1cc(-c2ccccc2)nc(SCc2ccc(F)cc2)[nH]1 | -5 | i | -12 | i | -9 | -6 | · | ·
N/C(=N\O)c1ccccc1-n1cccc1 | 15* | i | -9 | i | -5 | 0 | -1 | -3
